Targets with a hit are over-represented here; the source holds about 7,900 in all. About 0.6% of all pairs of compound and target were hits.
Assays:
Assay in all cases: log2 fold change, soluble protein after heating vs DMSO (PISA); higher = thermal stabilisation; K562 cells, 10 uM, 30 min; active = over 0.2 and 3.5 SD of the protein, either way, in both replicates (recomputed)
saracatinib = compound: CN1CCN(CCOc2cc(OC3CCOCC3)c3c(Nc4c(Cl)ccc5c4OCO5)ncnc3c2)CC1 [saracatinib]
How it was run: (§1)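 Thermal stability values are relative to control samples and come from duplicates. They are expressed as log2 fold changes. For measurement, K562 cells (2×10^6 cells/mL) received 10 μM compound for 30 min, and aliquots were heated for 3 min over 48°C-58°C, pooled, and extracted at 4°C in PBS with 0.5% NP-40. Soluble protein, the supernatant after 21,000xg for 90 min, was quantified by TMTpro 16plex LC-MS/MS with equalised channel sums.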

sotrastaurin = compound: CN1CCN(c2nc(C3=C(c4c[nH]c5ccccc45)C(=O)NC3=O)c3ccccc3n2)CC1 [sotrastaurin]
How it was run: as §1

alvocidib = compound: CN1CC[C@H](c2c(O)cc(O)c3c(=O)cc(-c4ccccc4Cl)oc23)[C@H](O)C1 [alvocidib]
How it was run: as §1

Tubastatin A = compound: CN1CCc2c(c3ccccc3n2Cc2ccc(C(=O)NO)cc2)C1 [Tubastatin A]
How it was run: as §1

[1] = compound: CNC(=O)C1=CC=CC=C1NC2=NC(=NC=C2Cl)NC3=C(C=C(C=C3)N4CCOCC4)OC
How it was run: as §1

defactinib = compound: CNC(=O)c1ccc(Nc2ncc(C(F)(F)F)c(NCc3nccnc3N(C)S(C)(=O)=O)n2)cc1 [defactinib]
How it was run: as §1

[2] = compound: CNc1nc(-c2ccc3c(N)n[nH]c3c2)cc(N2C[C@@H](C(=O)NC3CCCCC3)CC[C@H]2C)n1
How it was run: as §1

[3] = compound: COC(=O)[C@H](CCSC)NC(=O)C1=C(C=C(C=C1)NC[C@H](CS)N)C2=CC=CC=C2
How it was run: as §1

[4] = compound: COC1=CC=C(C=C1)CN2C=CC3=C2C=C(C=C3)C(=O)NO
How it was run: as §1

filanesib = compound: CON(C)C(=O)N1N=C(c2cc(F)ccc2F)S[C@@]1(CCCN)c1ccccc1 [filanesib]
How it was run: as §1

zotarolimus = compound: CO[C@H]1C[C@@H]2CC[C@@H](C)[C@@](O)(O2)C(=O)C(=O)N2CCCC[C@H]2C(=O)O[C@H]([C@H](C)C[C@@H]2CC[C@H](n3cnnn3)[C@H](OC)C2)CC(=O)[C@H](C)/C=C(\C)[C@@H](O)[C@@H](OC)C(=O)[C@H](C)C[C@H](C)/C=C/C=C/C=C/1C [zotarolimus]
How it was run: as §1

idasanutlin = compound: COc1cc(C(=O)O)ccc1NC(=O)[C@@H]1N[C@@H](CC(C)(C)C)[C@](C#N)(c2ccc(Cl)cc2F)[C@H]1c1cccc(Cl)c1F [idasanutlin]
How it was run: as §1

[5] = compound: COc1cc2nc(-c3cc(F)ccc3O)nc(N[C@@H]3CNC[C@H]3C(C)(C)O)c2cc1OC
How it was run: as §1

gefitinib = compound: COc1cc2ncnc(Nc3ccc(F)c(Cl)c3)c2cc1OCCCN1CCOCC1 [gefitinib]
How it was run: as §1

lapatinib = compound: CS(=O)(=O)CCNCc1ccc(-c2ccc3ncnc(Nc4ccc(OCc5cccc(F)c5)c(Cl)c4)c3c2)o1 [lapatinib]
How it was run: as §1

pictilisib = compound: CS(=O)(=O)N1CCN(Cc2cc3nc(-c4cccc5[nH]ncc45)nc(N4CCOCC4)c3s2)CC1 [pictilisib]
How it was run: as §1

rucaparib = compound: CNCc1ccc(-c2[nH]c3cc(F)cc4c3c2CCNC4=O)cc1 [rucaparib]
How it was run: as §1

encorafenib = compound: COC(=O)N[C@@H](C)CNc1nccc(-c2cn(C(C)C)nc2-c2cc(Cl)cc(NS(C)(=O)=O)c2F)n1 [encorafenib]
How it was run: as §1

alisertib = compound: COc1cc(Nc2ncc3c(n2)-c2ccc(Cl)cc2C(c2c(F)cccc2OC)=NC3)ccc1C(=O)O [alisertib]
How it was run: as §1

[6] = compound: COc1cccc2cc(-c3nc([C@H]4CC[C@H](C(=O)O)CC4)n4ncnc(N)c34)[nH]c12
How it was run: as §1

Measured: log2 fold change

ITGA2B (UniProt P08514)
inactive: saracatinib 0.025 | sotrastaurin -0.03 | alvocidib 0.111 | Tubastatin A -0.043 | [1] 0.037 | defactinib 0.059 | [2] -0.036 | [3] 0.058 | [4] 0.004 | filanesib 0.086 | zotarolimus -0.065 | idasanutlin 0.138 | [5] 0.074 | gefitinib -0.086 | lapatinib 0.033
active: pictilisib -0.589

KLHL18 (UniProt O94889)
inactive: saracatinib -0.033 | sotrastaurin -0.042 | alvocidib -0.084 | Tubastatin A 0.144 | [1] -0.077 | defactinib -0.04 | rucaparib -0.042 | [2] 0.007 | encorafenib 0.019 | [3] -0.05 | filanesib 0 | zotarolimus 0.022 | idasanutlin -0.048 | alisertib -0.068 | [5] -0.048 | gefitinib 0.057 | [6] 0.038 | lapatinib 0.071 | pictilisib 0.09

KMT2C isoform 3 (UniProt Q8NEZ4)
inactive: saracatinib -0.026 | sotrastaurin -0.02 | alvocidib -0.084 | Tubastatin A -0.029 | [1] 0.009 | defactinib -0.043 | rucaparib -0.043 | [2] -0.046 | encorafenib -0.012 | [3] 0.035 | filanesib 0.029 | zotarolimus -0.028 | idasanutlin 0.012 | alisertib -0.028 | gefitinib 0.058 | [6] -0.027 | pictilisib 0.229

MAN2B2 (UniProt Q9Y2E5)
UniProt Q9Y2E5, sequence (Q9Y2E5 whole entry, looked up): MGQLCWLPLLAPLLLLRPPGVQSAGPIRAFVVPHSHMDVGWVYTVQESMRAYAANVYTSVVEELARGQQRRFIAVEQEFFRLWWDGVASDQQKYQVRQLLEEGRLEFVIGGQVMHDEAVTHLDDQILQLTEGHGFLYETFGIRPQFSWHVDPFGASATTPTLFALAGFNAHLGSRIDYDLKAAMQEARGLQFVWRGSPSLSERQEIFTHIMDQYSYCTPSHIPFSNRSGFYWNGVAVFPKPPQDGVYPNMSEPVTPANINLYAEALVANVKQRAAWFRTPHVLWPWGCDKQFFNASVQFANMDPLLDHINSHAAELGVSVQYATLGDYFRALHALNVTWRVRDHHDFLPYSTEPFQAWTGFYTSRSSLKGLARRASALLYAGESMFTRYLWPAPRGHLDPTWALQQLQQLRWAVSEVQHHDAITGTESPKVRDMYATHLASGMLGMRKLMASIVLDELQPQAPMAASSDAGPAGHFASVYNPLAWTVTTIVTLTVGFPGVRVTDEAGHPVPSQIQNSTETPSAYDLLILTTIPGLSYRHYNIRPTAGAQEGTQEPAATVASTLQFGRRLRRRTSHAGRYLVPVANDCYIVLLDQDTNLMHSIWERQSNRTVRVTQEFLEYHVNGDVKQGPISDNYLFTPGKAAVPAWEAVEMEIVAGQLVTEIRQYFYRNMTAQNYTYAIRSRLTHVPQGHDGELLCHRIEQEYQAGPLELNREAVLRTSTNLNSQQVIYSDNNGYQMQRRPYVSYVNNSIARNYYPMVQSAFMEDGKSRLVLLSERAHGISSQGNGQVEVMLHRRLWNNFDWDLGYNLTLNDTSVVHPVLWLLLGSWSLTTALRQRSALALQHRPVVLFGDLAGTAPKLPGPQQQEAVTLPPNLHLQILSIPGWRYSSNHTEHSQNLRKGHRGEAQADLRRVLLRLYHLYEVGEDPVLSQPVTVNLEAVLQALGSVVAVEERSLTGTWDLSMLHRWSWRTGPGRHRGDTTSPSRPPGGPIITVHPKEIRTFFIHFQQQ
inactive: saracatinib -0.015 | sotrastaurin -0.018 | Tubastatin A 0.105 | [1] 0.035 | defactinib -0.009 | rucaparib -0.158 | [2] 0.007 | encorafenib 0.044 | [3] -0.04 | [4] -0.077 | filanesib -0.027 | idasanutlin -0.012 | alisertib 0.022 | [5] -0.038 | gefitinib 0.044 | [6] 0.075 | lapatinib -0.026

LRBA, A0A494BZW2
inactive: saracatinib -0.005 | sotrastaurin 0.065 | alvocidib 0.015 | Tubastatin A -0.42 | [1] -0.368 | rucaparib -0.055 | [2] -0.008 | encorafenib 0.041 | [4] 0.006 | filanesib -0.136 | zotarolimus -0.127 | idasanutlin -0.207 | alisertib 0.001 | [5] 0.453 | gefitinib -0.026 | [6] 0.046 | lapatinib -0.097 | pictilisib 0.095

LUM (UniProt P51884)
inactive: saracatinib 0.081 | sotrastaurin 0.29 | alvocidib 0.047 | Tubastatin A -0.145 | [1] 0.085 | defactinib -0.071 | rucaparib -0.167 | [2] 0.014 | encorafenib -0.011 | [3] 0.283 | [4] -0.151 | filanesib 0.169 | zotarolimus 0 | idasanutlin -0.023 | [5] -0.216 | gefitinib 0.087 | lapatinib 0.067

MAP3K20 (UniProt Q9NYL2)
inactive: saracatinib -0.106 | sotrastaurin 0.055 | alvocidib 0.065 | Tubastatin A 0.004 | [1] 0.054 | defactinib -0.018 | rucaparib 0.002 | [2] 0.01 | encorafenib 0.02 | [3] -0.034 | [4] 0.04 | filanesib 0.075 | zotarolimus 0.033 | idasanutlin 0.064 | [5] 0.048 | gefitinib -0.042 | [6] -0.059 | lapatinib 0 | pictilisib -0.02

MAGED1 isoform 2 (UniProt Q9Y5V3)
UniProt Q9Y5V3, sequence (Q9Y5V3 whole entry, looked up): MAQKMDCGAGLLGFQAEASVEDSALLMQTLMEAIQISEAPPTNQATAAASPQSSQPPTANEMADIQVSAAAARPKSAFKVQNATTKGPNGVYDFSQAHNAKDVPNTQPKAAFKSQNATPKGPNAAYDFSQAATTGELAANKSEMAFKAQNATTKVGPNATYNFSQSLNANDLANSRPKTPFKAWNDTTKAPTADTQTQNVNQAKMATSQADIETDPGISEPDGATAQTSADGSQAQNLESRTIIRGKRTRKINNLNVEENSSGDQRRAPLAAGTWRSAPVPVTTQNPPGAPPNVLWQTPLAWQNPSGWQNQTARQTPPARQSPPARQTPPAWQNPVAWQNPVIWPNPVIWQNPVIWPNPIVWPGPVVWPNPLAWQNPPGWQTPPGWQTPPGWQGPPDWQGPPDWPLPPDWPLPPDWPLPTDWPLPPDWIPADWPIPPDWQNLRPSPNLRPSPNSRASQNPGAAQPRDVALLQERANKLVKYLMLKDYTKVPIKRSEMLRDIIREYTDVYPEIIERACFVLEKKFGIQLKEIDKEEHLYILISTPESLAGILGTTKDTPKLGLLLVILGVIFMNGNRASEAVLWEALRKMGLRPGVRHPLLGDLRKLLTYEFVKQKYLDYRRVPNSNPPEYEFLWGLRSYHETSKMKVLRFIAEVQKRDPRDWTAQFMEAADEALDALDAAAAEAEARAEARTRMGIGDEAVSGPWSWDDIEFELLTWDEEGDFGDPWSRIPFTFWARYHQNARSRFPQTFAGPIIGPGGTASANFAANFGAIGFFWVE
inactive: saracatinib -0.073 | sotrastaurin -0.196 | alvocidib 0.002 | [1] 0.015 | defactinib 0.036 | [2] 0.117 | [3] 0.197 | filanesib 0.264 | zotarolimus 0.001 | idasanutlin 0.054 | [5] -0.058 | gefitinib 0.228 | lapatinib 0.034

MED12 isoform 2 (UniProt Q93074)
inactive: saracatinib 0.072 | sotrastaurin -0.09 | Tubastatin A 0.32 | [1] 0.303 | rucaparib 0.137 | [2] 0.102 | encorafenib 0.145 | [4] 0.093 | filanesib 0.256 | idasanutlin 0.103 | alisertib 0.214 | [5] -0.09 | gefitinib 0.024 | [6] 0.007 | lapatinib 0.028 | pictilisib -0.113

LRFN1 (UniProt Q9P244)
UniProt Q9P244, sequence (Q9P244 whole entry, looked up): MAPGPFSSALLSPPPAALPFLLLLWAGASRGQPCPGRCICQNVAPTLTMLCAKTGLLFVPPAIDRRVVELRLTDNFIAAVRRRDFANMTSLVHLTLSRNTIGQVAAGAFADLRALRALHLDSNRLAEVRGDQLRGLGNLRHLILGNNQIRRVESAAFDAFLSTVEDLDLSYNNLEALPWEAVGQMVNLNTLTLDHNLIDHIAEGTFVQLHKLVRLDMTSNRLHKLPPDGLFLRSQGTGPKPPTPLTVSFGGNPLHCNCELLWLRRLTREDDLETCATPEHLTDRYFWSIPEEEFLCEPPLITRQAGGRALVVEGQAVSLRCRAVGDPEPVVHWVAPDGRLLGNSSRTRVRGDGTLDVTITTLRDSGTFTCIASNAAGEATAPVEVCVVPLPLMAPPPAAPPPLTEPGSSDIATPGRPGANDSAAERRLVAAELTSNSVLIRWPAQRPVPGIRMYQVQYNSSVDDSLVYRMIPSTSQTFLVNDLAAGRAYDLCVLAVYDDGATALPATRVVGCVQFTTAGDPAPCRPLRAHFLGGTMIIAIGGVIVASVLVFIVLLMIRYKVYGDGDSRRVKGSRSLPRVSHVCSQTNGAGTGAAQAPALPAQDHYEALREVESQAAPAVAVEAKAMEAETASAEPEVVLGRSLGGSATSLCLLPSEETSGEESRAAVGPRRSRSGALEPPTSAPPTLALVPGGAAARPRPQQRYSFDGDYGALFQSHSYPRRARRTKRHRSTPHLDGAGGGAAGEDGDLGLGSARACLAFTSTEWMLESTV
inactive: saracatinib 0.053 | sotrastaurin -0.08 | Tubastatin A -0.006 | [1] -0.24 | defactinib -0.048 | rucaparib 0.062 | [2] -0.028 | encorafenib -0.227 | [3] -0.069 | [4] -0.054 | filanesib 0.151 | zotarolimus 0.031 | [5] 0.025 | lapatinib -0.048
active: alvocidib -0.44

LSR isoform 3 (UniProt Q86X29)
inactive: saracatinib -0.207 | sotrastaurin 0.176 | alvocidib 0.088 | Tubastatin A 0.084 | [2] 0.114 | filanesib 0.188 | zotarolimus 0.115 | alisertib -0.011 | [5] 0.041 | [6] 0.033 | lapatinib 0.073

JAK3 (UniProt P52333)
inactive: saracatinib -0.03 | sotrastaurin -0.042 | alvocidib 0.004 | Tubastatin A -0.016 | [1] 0.116 | defactinib 0.003 | [2] -0.158 | [3] -0.056 | [4] -0.216 | filanesib -0.019 | zotarolimus 0.018 | alisertib 0.052 | [5] -0.083 | gefitinib -0.047 | [6] -0.02 | lapatinib 0.01 | pictilisib -0.056

MASTL (UniProt Q96GX5)
inactive: saracatinib 0.107 | sotrastaurin -0.12 | alvocidib -0.061 | [1] 0.054 | defactinib 0.037 | rucaparib -0.17 | [2] -0.055 | encorafenib 0.083 | [3] 0.079 | [4] 0.147 | filanesib -0.09 | zotarolimus 0.088 | idasanutlin 0.072 | alisertib -0.09 | gefitinib -0.107 | [6] -0.155

LMBRD1 (UniProt Q9NUN5)
UniProt Q9NUN5, sequence (Q9NUN5 whole entry, looked up): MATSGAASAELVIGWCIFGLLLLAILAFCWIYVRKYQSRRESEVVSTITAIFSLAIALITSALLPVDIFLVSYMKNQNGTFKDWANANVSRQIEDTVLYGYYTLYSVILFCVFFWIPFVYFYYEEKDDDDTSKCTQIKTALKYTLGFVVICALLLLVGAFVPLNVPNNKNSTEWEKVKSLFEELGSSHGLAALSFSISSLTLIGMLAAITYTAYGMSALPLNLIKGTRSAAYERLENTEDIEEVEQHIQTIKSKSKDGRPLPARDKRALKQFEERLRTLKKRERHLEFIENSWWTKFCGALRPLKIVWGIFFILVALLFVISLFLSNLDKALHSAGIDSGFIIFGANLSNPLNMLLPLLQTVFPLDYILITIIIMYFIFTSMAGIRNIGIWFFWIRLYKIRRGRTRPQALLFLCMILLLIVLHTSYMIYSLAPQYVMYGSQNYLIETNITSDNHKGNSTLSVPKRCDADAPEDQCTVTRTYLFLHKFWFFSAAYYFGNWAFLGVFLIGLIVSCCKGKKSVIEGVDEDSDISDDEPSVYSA
inactive: saracatinib 0.154 | sotrastaurin 0.023 | alvocidib 0.042 | Tubastatin A 0.098 | [1] 0.052 | defactinib 0.047 | rucaparib -0.023 | [2] -0.173 | encorafenib 0.053 | [3] -0.057 | zotarolimus 0.049 | idasanutlin 0.102 | alisertib -0.022 | [5] -0.062 | gefitinib 0 | [6] 0.059 | lapatinib -0.026 | pictilisib -0.03
active: filanesib -0.39

LUZP1 (UniProt Q86V48)
active: filanesib 0.552
inactive: saracatinib 0.075 | sotrastaurin -0.088 | alvocidib 0.229 | Tubastatin A 0.13 | [1] -0.022 | defactinib -0.498 | [2] 0.002 | [3] -0.209 | [4] -0.08 | zotarolimus -0.059 | idasanutlin 0.03 | alisertib -0.081 | [5] -0.036 | gefitinib 0.051 | [6] -0.117 | lapatinib 0.041 | pictilisib 0.07

LAMP2 isoform 2 (UniProt P13473)
UniProt P13473, sequence (P13473 whole entry, looked up): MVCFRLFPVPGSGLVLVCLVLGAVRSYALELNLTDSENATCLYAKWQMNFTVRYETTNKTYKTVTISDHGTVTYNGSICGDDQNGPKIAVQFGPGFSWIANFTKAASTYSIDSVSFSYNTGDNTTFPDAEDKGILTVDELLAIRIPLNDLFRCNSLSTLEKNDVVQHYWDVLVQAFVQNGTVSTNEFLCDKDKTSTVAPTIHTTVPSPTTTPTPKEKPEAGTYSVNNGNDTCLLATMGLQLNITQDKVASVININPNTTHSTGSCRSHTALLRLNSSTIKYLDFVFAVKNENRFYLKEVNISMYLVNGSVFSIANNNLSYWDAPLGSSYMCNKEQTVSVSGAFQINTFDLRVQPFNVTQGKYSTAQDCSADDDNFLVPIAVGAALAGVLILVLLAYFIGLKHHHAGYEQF
inactive: saracatinib 0.24 | alvocidib -0.026 | Tubastatin A 0.021 | [1] 0.027 | defactinib 0.078 | rucaparib 0.024 | [2] -0.192 | encorafenib 0.043 | [3] -0.017 | [4] -0.049 | zotarolimus 0.022 | idasanutlin 0.017 | alisertib -0.105 | [5] -0.027 | gefitinib -0.039 | [6] 0.09 | lapatinib -0.104 | pictilisib 0.075

MAP4K2 (UniProt Q12851)
UniProt Q12851, sequence (Q12851 whole entry, looked up): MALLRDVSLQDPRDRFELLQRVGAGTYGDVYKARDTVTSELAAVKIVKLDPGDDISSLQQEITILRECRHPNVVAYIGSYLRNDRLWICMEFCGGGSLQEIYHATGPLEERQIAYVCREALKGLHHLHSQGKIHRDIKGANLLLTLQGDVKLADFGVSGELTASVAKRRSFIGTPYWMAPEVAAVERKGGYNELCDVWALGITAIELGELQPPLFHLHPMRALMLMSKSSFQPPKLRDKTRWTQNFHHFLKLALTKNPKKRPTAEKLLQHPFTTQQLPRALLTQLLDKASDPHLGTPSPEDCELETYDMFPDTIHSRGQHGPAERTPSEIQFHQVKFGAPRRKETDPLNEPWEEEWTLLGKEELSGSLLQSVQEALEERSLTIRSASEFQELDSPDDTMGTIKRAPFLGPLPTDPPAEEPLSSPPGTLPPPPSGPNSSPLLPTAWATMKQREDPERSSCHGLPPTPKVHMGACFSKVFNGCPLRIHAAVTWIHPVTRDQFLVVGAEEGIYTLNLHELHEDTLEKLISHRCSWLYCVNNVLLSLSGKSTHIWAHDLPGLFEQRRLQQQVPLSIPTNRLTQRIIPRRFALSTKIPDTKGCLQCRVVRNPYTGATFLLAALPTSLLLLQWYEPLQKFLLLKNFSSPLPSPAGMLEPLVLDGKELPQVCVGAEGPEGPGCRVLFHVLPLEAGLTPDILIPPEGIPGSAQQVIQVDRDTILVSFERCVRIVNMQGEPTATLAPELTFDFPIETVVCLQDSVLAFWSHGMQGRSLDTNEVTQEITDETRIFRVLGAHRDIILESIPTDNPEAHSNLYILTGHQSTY
inactive: sotrastaurin -0.184 | alvocidib -0.076 | Tubastatin A 0.076 | rucaparib -0.003 | encorafenib 0.066 | [4] 0.02 | filanesib -0.143 | zotarolimus -0.083 | [5] 0.426 | gefitinib 0.034 | lapatinib -0.011

KMT5A (UniProt Q9NQR1)
UniProt Q9NQR1, sequence (Q9NQR1 whole entry, looked up): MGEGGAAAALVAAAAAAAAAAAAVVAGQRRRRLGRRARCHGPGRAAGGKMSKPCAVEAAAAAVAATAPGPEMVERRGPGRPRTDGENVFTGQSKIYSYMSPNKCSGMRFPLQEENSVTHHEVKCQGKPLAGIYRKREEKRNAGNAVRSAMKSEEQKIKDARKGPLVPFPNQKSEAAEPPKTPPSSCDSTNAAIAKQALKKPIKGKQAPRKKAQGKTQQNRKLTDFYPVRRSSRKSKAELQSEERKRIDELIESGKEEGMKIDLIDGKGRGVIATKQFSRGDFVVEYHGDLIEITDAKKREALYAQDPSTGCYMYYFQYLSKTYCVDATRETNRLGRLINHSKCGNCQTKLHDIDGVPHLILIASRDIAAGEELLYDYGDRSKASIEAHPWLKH
inactive: sotrastaurin -0.18 | pictilisib 0.368
active: filanesib 0.976

MARCHF3 (UniProt Q86UD3)
inactive: sotrastaurin -0.055 | rucaparib 0 | encorafenib 0.097 | filanesib -0.272 | [5] 0.027 | gefitinib -0.195 | lapatinib -0.033

MAP4K4 isoform 6 (UniProt O95819)
inactive: saracatinib -0.108 | Tubastatin A -0.016 | defactinib -0.012 | rucaparib 0.067 | [2] -0.186 | encorafenib 0.049 | [3] -0.036 | filanesib -0.018 | zotarolimus -0.162 | gefitinib -0.028 | [6] -0.179

LIN52 (UniProt Q52LA3)
UniProt Q52LA3, sequence (Q52LA3 whole entry, looked up): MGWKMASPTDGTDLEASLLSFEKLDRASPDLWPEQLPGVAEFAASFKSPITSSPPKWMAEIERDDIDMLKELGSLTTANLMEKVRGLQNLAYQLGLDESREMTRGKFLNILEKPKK
inactive: saracatinib 0.038 | [2] -0.059 | [6] 0
active: alisertib -0.924

From the supplement of paper PMC10849652
